Measurements reported in ChEMBL document CHEMBL3433997, “St. Jude Leishmania screening dataset” (2016).

Columns and labels:
Format in all cases: functional
[1] = target: Solute carrier family 2, facilitated glucose transporter member 1 (Homo sapiens) (UniProt P11166); assay: ST_JUDE_LEISH: Cytotoxicity at 2uM final concentration against transgenic Leishmania Mexicana promastigotes LmGLUT1 that are glucose transport deficient and complemented with the human glucose transporter GLUT1. Activity is measured by DNA content using SYBR green in vitro
Solute carrier family 2, facilitated glucose transporter member 1 (Homo sapiens), sequence (P11166 whole entry): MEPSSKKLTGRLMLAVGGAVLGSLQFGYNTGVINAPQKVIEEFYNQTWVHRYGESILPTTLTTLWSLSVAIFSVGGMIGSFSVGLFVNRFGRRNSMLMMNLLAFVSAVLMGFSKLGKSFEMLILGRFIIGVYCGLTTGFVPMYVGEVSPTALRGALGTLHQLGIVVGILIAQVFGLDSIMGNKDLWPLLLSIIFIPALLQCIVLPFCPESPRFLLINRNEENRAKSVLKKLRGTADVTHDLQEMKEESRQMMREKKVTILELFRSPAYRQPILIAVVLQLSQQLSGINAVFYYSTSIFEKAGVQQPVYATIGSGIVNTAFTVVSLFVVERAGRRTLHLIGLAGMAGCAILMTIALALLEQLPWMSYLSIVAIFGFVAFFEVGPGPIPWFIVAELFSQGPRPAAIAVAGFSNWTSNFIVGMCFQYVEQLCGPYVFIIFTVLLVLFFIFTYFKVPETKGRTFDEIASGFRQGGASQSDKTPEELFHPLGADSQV

[2] = target: Hexose transporter 1 (Plasmodium falciparum) (UniProt O97467); assay: ST_JUDE_LEISH: Cytotoxicity at 2uM final concentration against transgenic Leishmania Mexicana promastigotes LmPfHT that are glucose transport deficient and complemented with the Plasmodium falciparum hexose transporter. Activity is measured by DNA content using SYBR green in vitro
[3] = target: Glucose transporter (Leishmania mexicana) (UniProt O61059); assay: ST_JUDE_LEISH: Cytotoxicity at 2uM final concentration against transgenic Leishmania Mexicana promastigotes LmGT2 that are glucose transport deficient and complemented with the L. Mexicana glucose transporter 2. Activity is measured by DNA content using SYBR green in vitro

| SMILES | inhibition [1] [%] | inhibition [2] [%] | inhibition [3] [%] |
| --- | --- | --- | --- |
| O=C(NC1CC1)c1ccc(N2CCC(Cc3ccccc3)CC2)nc1 | 3.46 | 4.8 | -1.16 |
| CC(C)Nc1nc(NCCc2c[nH]cn2)nc(Nc2ccc(Oc3ccccc3)cc2)n1 | 2.08 | 2.71 | -1.98 |
| CCCN(CCCCNC(=O)c1ccc(-c2cccnc2)cc1)C1CCc2c(O)cccc2C1 (configuration not stated) | 3.63 | 2.13 | 3.11 |
| Cc1cc2nc(-c3ccc(/C=C/C(=O)NCc4ccc(Cl)c(Cl)c4)cc3)[nH]c2cc1C | 8.62 | 8.06 | 4.96 |
| Cc1cc(C)c(C(=O)Nc2ccc3nc(C)cc(N)c3c2)c(C)c1 | -0.82 | 1.52 | 2.61 |
| CC(=O)Nc1cc(C(=O)Nc2cccc(-c3csc(-c4nc5ccccc5[nH]4)c3)c2)ccc1C | 10.5 | 9.84 | 9.18 |
| COc1ccc(Nc2nc(N)c3cc(OC)c(OC)cc3n2)cc1OC | 9.02 | 7.54 | 5.87 |
| COc1ccc2[nH]c(C)cc(=NN=Cc3ccncc3)c2c1 | 3.45 | -0.44 | 4.43 |
| Cc1ccccc1C1CCN(C2CCC(NC(=O)/C=C/c3cc(F)ccc3F)CC2)CC1 (configuration not stated) | 1.51 | 2.73 | 3.64 |
| CCC[C@@H](C(=O)NCCc1cccc(OC)c1)N1C(=O)c2c(ccc(OC)c2OC)C1C(=O)Nc1c(C)cccc1C (some centres not stated) | 0.5 | 0 | 0.1 |
| CCOc1cc(C(=O)Nc2cccnc2)cc(Br)c1OCCC(C)C | 1.25 | -2.07 | -0.8 |
| CC(C)(C)c1ccc(C(=O)N2CCC3(CC2)C(=O)N(CC(=O)NCC2CCCO2)CN3c2ccccc2)cc1 (configuration not stated) | 0.44 | 4.61 | 0.02 |
| O=C1c2cc(I)ccc2SC1c1ccccc1 (configuration not stated) | 1.22 | 0.48 | 0.13 |
| C=C[C@H]1CN(CCCCCCC)CC[C@H]1CC(=O)Nc1cnnc2ccc(OC)cc12 | 1.79 | 0.25 | 4.78 |
